EP2 modulator = modulates human prostaglandin E2 receptor EP2 signaling. hit rate 0.83% among 260,000. induction, % at 25 µM. P43116. EP2-expressing cells, cAMP HTRF FRET, PGE2 co-stimulation;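 active = compounds whose cAMP rise, as percent of the full-agonist control response, exceeds 60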;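 note: rat C6 glioma line stably carrying human EP2 under a CMV promoter; the protocol text gives 20 µM as final concentration; 100% = response of wells given 1 µM PGE2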
Rev-erbA mod = modulators of human Rev-erb alpha DNA binding; P20393; Rev-erbα–FITC-DNA binding, fluorescence polarization, 90 min; activity, % at 10 µM; hit rate 0.79% among 370,000; AID 1259318;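 active = activity above about 14%, limit read from the data; passing the limit was not always enough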;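 note: 0% = DMSO wells with 35 nM protein and 100% = DMSO wells with 750 nM protein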
Target sequence (P20393 whole entry, looked up): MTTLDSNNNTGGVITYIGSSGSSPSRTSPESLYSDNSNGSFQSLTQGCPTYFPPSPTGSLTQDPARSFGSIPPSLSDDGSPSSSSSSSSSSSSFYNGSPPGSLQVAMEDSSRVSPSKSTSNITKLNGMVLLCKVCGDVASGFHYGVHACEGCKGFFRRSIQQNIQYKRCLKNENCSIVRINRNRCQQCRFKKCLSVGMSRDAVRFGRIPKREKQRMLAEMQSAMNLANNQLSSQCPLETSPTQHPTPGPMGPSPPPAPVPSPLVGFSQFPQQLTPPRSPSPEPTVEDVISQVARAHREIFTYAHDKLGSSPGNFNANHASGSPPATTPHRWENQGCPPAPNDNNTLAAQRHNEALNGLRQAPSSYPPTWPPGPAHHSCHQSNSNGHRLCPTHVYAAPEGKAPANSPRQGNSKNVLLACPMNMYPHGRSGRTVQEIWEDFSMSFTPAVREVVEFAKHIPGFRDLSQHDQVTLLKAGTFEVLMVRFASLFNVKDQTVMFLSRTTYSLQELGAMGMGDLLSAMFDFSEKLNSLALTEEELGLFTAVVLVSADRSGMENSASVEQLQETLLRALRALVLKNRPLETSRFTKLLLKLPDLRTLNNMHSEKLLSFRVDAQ
EP2 antag = blocks the human prostaglandin E2 receptor EP2; hit rate 0.52% among 260,000; AID 1422; P43116; inhibition, % at 25 µM; C6 glioma cells expressing human EP2, cAMP TR-FRET; cells stimulated with saturating PGE2;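 active = percent inhibition above 40 after rounding to a whole number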;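 note: rat C6 glioma host cells with rolipram phosphodiesterase inhibitor present; the protocol text gives 20 µM as final concentration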
RAM inhibit = blocks the yeast RAM network; S. cerevisiae dse1pr::URA3 reporter, 5-FOA growth OD615, 2 d; analog-sensitive cbk1-as2 kinase mutant strain; inhibition, % at 50 µM; hit rate 1.8% among 190,000;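 active = inhibition above a set limit, 3 SD over mean compound inhibition, cut at about 8.4% in these data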;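 note: 0% = DMSO-only wells with no growth and 100% = 10 µM 1-NA-PP1 full growth; inhibition rescues growth on 5-FOA so higher OD means more RAM inhibition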
SKN-1 inh = blocks SKN-1 activity in C. elegans | AID 624304 | C. elegans VP596 Pgst-4::GFP/RFP ratio, acrylamide-induced, 24 h | inhibition, % at 21.8 µM | hit rate 0.49% among 360,000;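 active = interference check ratio from 0.5 to 1.5 plus GFP to RFP signal ratio inhibition reaching or exceeding a fixed threshold, cut at about 30% in these data, passing the limit was not always enough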
PG9 Ab binder = binds the HIV-1 gp120 antibody PG9 | AID 624416 | hit rate 0.43% among 360,000 | inhibition, % at 6.7 µM | TR-FRET gp120-PG9 antibody binding; in the data active = inhibition above about 8.5%
* marks the source's active call; other numbers are inactive results; . = no result given. Sampled rows, rich in hits. Any-hit rate of the full collection: about 2.9%.

SMILES | EP2 modulator | Rev-erbA mod | EP2 antag | RAM inhibit | SKN-1 inh | PG9 Ab binder
COC(=O)/C=c1/s/c(=C(\C#N)C(=O)NCc2ccco2)n(-c2ccc(C)cc2)c1=O | 12 | 4 | 15 | 8.5* | 32 | -1
CC1CN(c2cc(-c3ccccc3)c3ccccc3n2)CC(C)O1 (configuration not stated) | 54 | 7 | 10 | 2 | -1 | 1
COc1ccc(NC(=O)Nc2ccc(N3CCOCC3)c3nonc23)c(OC)c1 | 8 | 4 | 11 | 2 | 44* | -3
Cc1ccc(C)c(SCC(=O)OC/C(O)=C(\C#N)c2nc3ccccc3[nH]2)c1 | -31 | 1 | 7 | 8.5* | -8 | 0
Cn1cc(Cl)c(C(=O)Nc2nc3ccc([N+](=O)[O-])cc3s2)n1 | -44 | -10 | 4 | 1 | -3 | -1
Cc1nn(-c2ccccc2)c(N)c1N=Nc1ccc(Cl)cc1 | -7 | -12 | 6 | 10* | 23 | 0
Cc1cc(-c2ccccc2)nc(SCC(=O)c2cccc([N+](=O)[O-])c2)n1 | -9 | -5 | 4 | 11* | 11 | -1
C=CC(=O)N1c2ccccc2C(=C2SC(C(=O)OC)=C(C(=O)OC)S2)C(=S)C1(C)C | 30 | . | 11 | . | . | .
C=CCN(c1ccc(C(=O)NC(C)C)cc1)S(C)(=O)=O | -15 | -2 | 5 | 0 | 47* | -3
COc1cccc(NCc2ccc(O)c3ncccc23)c1 | -16 | . | 17 | . | . | .
COc1ccccc1CNC(=S)Nc1cc(C)ccc1C | -21 | 8 | 1 | -1 | -15 | 0
CCOC(=O)c1c(/N=C/c2cc(OC)cc([N+](=O)[O-])c2O)sc(C)c1C | -12 | 3 | 4 | 9.5* | 8 | -4
Cc1ccc2c(c1)-c1cc(C)nn1C(c1sccc1C)N2 (configuration not stated) | 37 | -5 | 13 | 10* | 12 | 1
O=C(NC12CC3CC(CC(C3)C1)C2)c1ccc(=O)oc1 | -23 | 3 | 9 | 8.7* | -32 | 0
CCCCNc1c2c3c(cccc3n(C)c1=O)C(=O)c1ccccc1-2 | 59 | . | 9 | 9.2* | -6 | .
COc1ccc(NC(=O)CN2CCN(Cc3ccc4c(c3)OCO4)CC2)cc1OC | 2 | 2 | 10 | 1 | 37* | 0
CCOC(=O)c1c(C)c(C)n2c1NC(=O)C2 | 19 | 6 | 11 | . | 46* | 0
CCOC(=O)CSc1nnc2c3ccccc3nc(Cc3ccccc3)n12 | 65* | . | 9 | . | . | .
Cc1cc(C)n2c(SCc3c(C)noc3C)nnc2n1 | -9 | -2 | 8 | -1 | 33* | -2
c1ccc(Cn2nnc3c(N4CCOCC4)ncnc32)cc1 | 1 | 0 | 8 | 1 | 11 | 2
CCOC(=O)C1=C(C)Nc2ccccc2N=C1N | 6 | 0 | 1 | 1 | -3 | 1
COc1cccc(-c2nn(-c3ccccc3)cc2C(=O)OCC(=O)Nc2ncc(Cl)cc2Cl)c1 | 31 | 4 | 7 | 5 | 5 | 1
CC1CCN(CCOc2ccccc2-c2ccccc2)CC1 | 28 | 8 | 12 | 0 | 4 | 0
CCn1c(COc2ccc(Br)cc2)nnc1SCc1ccccc1 | 18 | . | 10 | . | . | .
CCCNC(=S)N(CCN1CCOCC1)Cc1cc2cc(C)cc(C)c2[nH]c1=O | 22 | . | 8 | . | . | .
SMILES | EP2 modulator | Rev-erbA mod | EP2 antag | RAM inhibit | SKN-1 inh | PG9 Ab binder
CSc1nnc(-c2cc(-c3ccc(C)cc3)nc3ccccc23)o1 | 20 | 1 | 11 | 3 | 5 | -1
Brc1ccccc1-c1nnc(CSc2nncn2-c2ccccc2)o1 | 4 | 3 | 8 | 2 | -27 | -1
CCc1nnc(NC(=O)CSc2nnc(-c3ccc(OC)c(OC)c3)n2-c2ccccc2)s1 | 10 | . | 13 | . | . | .
C[C@H](CCC(=O)O)[C@H]1CC[C@H]2[C@@H]3CC[C@@H]4C[C@H](O)CC[C@]4(C)[C@H]3CC[C@]12C | . | -5 | . | . | 10 | -2
CCN1CCCC1CN(Cc1ccccn1)Cc1c(C)nn(C(C)C)c1C (configuration not stated) | 6 | . | 11 | . | . | .
COc1cc(-c2nc(-c3cccnc3)no2)cc(OC)c1OC | 28 | 2 | 9 | 2 | 12 | -2
COc1ccc(-c2cc(C(F)(F)F)nc(SCC(=O)Nc3cc(C)on3)n2)cc1OC | 3 | -3 | 6 | 8.7* | -4 | 0
CCN1/C(=C/c2ccc3ccccc3[n+]2CCCS(=O)(=O)[O-])C=Cc2cc(C)ccc21 | . | -9 | . | . | 39* | -9
O=C(Nc1cc(Sc2ccccn2)cc([N+](=O)[O-])c1)c1cccc(F)c1 | -30 | 2 | 10 | 9.4* | 20 | 0
Cc1ccc(OCC(=O)Nc2ccc(N3CCN(C)CC3)cc2)c(C)c1 | -43 | . | 11 | . | . | .
COC(=O)c1sc(NC(=O)c2c(F)cccc2F)c(C#N)c1C | -22 | -6 | 6 | 1 | -8 | 0
CCNC(=S)N(CCO)Cc1cc2c(C)ccc(C)c2[nH]c1=O | 2 | . | 2 | . | . | .
COc1ccc2cc1Oc1ccc(cc1)C[C@H]1c3c(cc(OC)c4c3Oc3c(ccc5c3[C@H](C2)N(C)CC5)O4)CCN1C | . | . | . | . | 10 | .
Cc1cc(-c2cc(C(=O)O)c3ccccc3n2)c(C)s1 | -2 | -4 | 4 | 0 | 13 | 0
Cc1ccc(-n2nnnc2SCCNS(=O)(=O)c2ccccc2)cc1C | -26 | 0 | 8 | 9.9* | 12 | 1
Cc1nn(C)c(C)c1S(=O)(=O)N(CC(=O)Nc1ccc2c(c1)OCO2)c1ccc(C(C)C)cc1 | -7 | -5 | 13 | 3 | 11 | 14*
COc1cc(C)ccc1OCCOc1c(Cl)cc(Cl)cc1Cl | 29 | -2 | 4 | 9.9* | 0 | 2
CCOC(=O)Cn1cc(C2C(C#N)=C(N)Oc3n[nH]c(C)c32)c2ccccc21 (configuration not stated) | -32 | . | 12 | . | . | .
COC(=O)c1ccccc1NC(=S)NC(=O)c1ccccc1 | 19 | -2 | 12 | 1 | 23 | 0
CCOC(=O)C1=C(C)NC(SCC(N)=O)=C(C#N)C1c1ccc(C(=O)OC)cc1 (configuration not stated) | 29 | . | 13 | . | . | .
Cc1cccc(N(CC(=O)Nc2ccccc2-c2ccccc2)S(=O)(=O)c2ccccc2)c1C | 64* | 11 | 2 | 5 | 5 | 1
COc1ccc2c(c1)OC1(CCN(CC(O)c3ccccc3)CC1)CC2O (configuration not stated) | -37 | . | 4 | . | . | .

From PubChem
